According to PubChem BioAssay (EPA / NIEHS):
Results filed as inconclusive are left out. Activity calls are given as the source filed them. The calls were made as follows, unless noted: active = hit-call score of the fitted dose curve at least 0.9, where 1 is the maximum; inconclusive = response in the unintended direction; inactive = score below 0.9.

Experiments:
[1] = read-out: Transforming Growth Factor (TGFA), TGFA (gene 7039); experiment: LTEA_HepaRG_TGFA: Life Technologies and Expression Analysis (LTEA) Assay for Transforming Growth Factor (TGFA) using HepaRG (AID 2283532; active = hit-call score of the fitted dose curve at least 0.9, where 1 is the maximum; inactive = score below 0.9); conditions: mRNA level, 48 h; actives raise or lower the signal
In short: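 Differentiated human HepaRG cells, plated 48 h then switched to serum-free induction medium, were exposed in duplicate for 48 h to 8-point half-log series from 100 uM in 0.5% DMSO. TGFA mRNA measured by qRT-PCR, normalized to ACTB/GAPDH/POLR2A, bidirectional fit versus DMSO.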

[2] = read-out: Transforming Growth Factor (TGFB1), TGFB1 (gene 7040); experiment: LTEA_HepaRG_TGFB1: Life Technologies and Expression Analysis (LTEA) Assay for Transforming Growth Factor (TGFB1) Transporter using HepaRG (AID 2283533; active = hit-call score of the fitted dose curve at least 0.9, where 1 is the maximum; inactive = score below 0.9); conditions: mRNA level, 48 h; actives raise or lower the signal
In short: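 Differentiated HepaRG cells exposed 48 hr in serum-free induction medium to eight half-log concentrations up to 100 uM (0.5% DMSO), duplicate; TGFB1 mRNA by TaqMan qRT-PCR normalised to ACTB, GAPDH, POLR2A; bidirectional fit against DMSO.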

TIMP1, TIMP1 (gene 7076) = experiment: LTEA_HepaRG_TIMP1: Life Technologies and Expression Analysis (LTEA) Assay for TIMP1 using HepaRG (AID 2283534; active = hit-call score of the fitted dose curve at least 0.9, where 1 is the maximum; inactive = score below 0.9;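 also: TaqMan qRT-PCR signal normalized to ACTB GAPDH and POLR2A housekeeping genes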); conditions: mRNA level, 48 h; actives raise or lower the signal
In short: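 Differentiated HepaRG cells exposed 48 h in serum-free induction medium, duplicates, eight half-log concentrations from 100 uM in 0.5% DMSO. TIMP1 mRNA by qRT-PCR normalized to ACTB, GAPDH, POLR2A; bidirectional fitting against DMSO.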

[3] = read-out: Tumor necrosis factor receptor 1 (TNFRSF1A), TNFRSF1A (gene 7132); experiment: LTEA_HepaRG_TNFRSF1A: Life Technologies and Expression Analysis (LTEA) Assay for Tumor necrosis factor receptor 1 (TNFRSF1A) using HepaRG (AID 2283535; active = hit-call score of the fitted dose curve at least 0.9, where 1 is the maximum; inactive = score below 0.9); conditions: mRNA level, 48 h; actives raise or lower the signal
In short: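 Differentiated HepaRG cells in serum-free induction medium, exposed 48 h in duplicate to 8 half-log concentrations up to 100 uM in 0.5% DMSO. TNFRSF1A mRNA by Fluidigm TaqMan qRT-PCR, normalized to ACTB, GAPDH, POLR2A; bidirectional fit.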

[4] = read-out: Thyroid Hormone Responsive (THRSP), THRSP (gene 7069); experiment: LTEA_HepaRG_THRSP: Life Technologies and Expression Analysis (LTEA) Assay for Thyroid Hormone Responsive (THRSP) using HepaRG (AID 2283536; active = hit-call score of the fitted dose curve at least 0.9, where 1 is the maximum; inactive = score below 0.9); conditions: mRNA level, 48 h; actives raise or lower the signal
In short: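 Differentiated human HepaRG cells were exposed in duplicate for 48 h in serum-free induction medium to eight concentrations (top 100 uM, half-log steps, 0.5% DMSO). Expression was quantified by TaqMan qRT-PCR, normalized to ACTB, GAPDH and POLR2A, with bidirectional fitting against DMSO.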

[5] = read-out: Cellular tumor antigen p53 (Homo sapiens) (UniProt P04637); experiment: LTEA_HepaRG_TP53: Life Technologies and Expression Analysis (LTEA) Assay for Tumor Protein P53 (TP53) using HepaRG (AID 2283537; active = hit-call score of the fitted dose curve at least 0.9, where 1 is the maximum; inactive = score below 0.9); conditions: mRNA level, 48 h; actives raise or lower the signal
In short: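 TP53 transcript measured by qRT-PCR, normalized to three housekeeping genes, after 48 h treatment of human HepaRG cultures with chemicals from 100 uM downward in half-log steps (0.5% DMSO vehicle, serum-free induction medium). Up- or down-regulation fitted against DMSO.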

[6] = read-out: UDP glucuronosyltransferase (UGT1A1), UGT1A1 (gene 54658); experiment: LTEA_HepaRG_UGT1A1: Life Technologies and Expression Analysis (LTEA) Assay for UDP glucuronosyltransferase (UGT1A1) using HepaRG (AID 2283538; active = hit-call score of the fitted dose curve at least 0.9, where 1 is the maximum; inactive = score below 0.9); conditions: mRNA level, 48 h; actives raise or lower the signal
In short: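 Readout is UGT1A1 transcript level by qRT-PCR, normalized to three housekeeping genes, after 48 h chemical treatment of HepaRG cells. Concentrations ran from 100 uM down in half-log steps with 0.5% DMSO, and gain or loss relative to DMSO was fitted.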

[7] = read-out: UDP glucuronosyltransferase (UGT1A6), UGT1A6 (gene 54578); experiment: LTEA_HepaRG_UGT1A6: Life Technologies and Expression Analysis (LTEA) Assay for UDP glucuronosyltransferase (UGT1A6) using HepaRG (AID 2283539; active = hit-call score of the fitted dose curve at least 0.9, where 1 is the maximum; inactive = score below 0.9); conditions: mRNA level, 48 h; actives raise or lower the signal
In short: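 Differentiated HepaRG cells, ~100,000/well, were exposed for 48 h in serum-free induction medium with 0.5% DMSO to 8-point half-log series topping at 100 uM, in duplicate. mRNA measured by Fluidigm TaqMan qRT-PCR, normalized to ACTB, GAPDH and POLR2A.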

[8] = read-out: X-box binding protein 1 (XBP1), XBP1 (gene 7494); experiment: LTEA_HepaRG_XBP1: Life Technologies and Expression Analysis (LTEA) Assay for X-box binding protein 1 (XBP1) using HepaRG (AID 2283540; active = hit-call score of the fitted dose curve at least 0.9, where 1 is the maximum; inactive = score below 0.9); conditions: mRNA level, 48 h; actives raise or lower the signal
In short: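 Differentiated human HepaRG cells in serum-free induction medium exposed 48 h in duplicate to eight half-log concentrations up to 100 uM in 0.5% DMSO. XBP1 mRNA measured by Fluidigm TaqMan qRT-PCR, normalized to ACTB, GAPDH, POLR2A; bidirectional fitting against DMSO.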

[9] = LTEA_HepaRG_LDH_cytotoxicity: Cytotoxicity Assessment in the Life Technologies and Expression Analysis (LTEA) Assay (AID 2283563)
In short: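 Differentiated HepaRG cells in serum-free induction medium, exposed 48 h in duplicate to 8 half-log concentrations up to 100 uM in 0.5% DMSO. Cytotoxicity from LDH measured in spent medium, fit relative to DMSO.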

[10] = Tanguay_ZF_120hpf_MORT_legacy: (Legacy) Oregon State University Tanguay Lab 120 Hour Post-fertilization zebrafish Assay for Mortality (AID 2283633)
In short: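 Dechorionated Tropical 5D wild-type zebrafish embryos, one per well from 6 hpf, static exposure in 0.64% DMSO at 28C until 120 hpf. Mortality scored as binary by brightfield microscopy at 24 and 120 hpf.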

[11] = Tanguay_ZF_120hpf_YSE_legacy: (Legacy) Oregon State University Tanguay Lab 120 Hour Post-fertilization zebrafish Assay for Yolk Sac Edema (AID 2283634)
In short: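 Dechorionated Tropical 5D wild-type zebrafish embryos were exposed statically, one per well, from 6 to 120 hpf at 28C in 0.64% DMSO. Yolk sac edema was scored present/absent by brightfield at 120 hpf, and dead embryos were excluded.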

[12] = Tanguay_ZF_120hpf_AXIS_legacy: (Legacy) Oregon State University Tanguay Lab 120 Hour Post-fertilization zebrafish Assay for Body Axis Malformation (AID 2283635)
In short: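 Dechorionated wild-type Tropical 5D zebrafish embryos, one per well, statically exposed from 6 hpf to 120 hpf at 28C in 0.64% DMSO final. Body axis malformation scored present/absent by brightfield microscopy at 120 hpf; dead embryos excluded.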

[13] = Tanguay_ZF_120hpf_EYE_legacy: (Legacy) Oregon State University Tanguay Lab 120 Hour Post-fertilization zebrafish Assay for Eye Malformation (AID 2283636);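 also: binary presence or absence of eye malformation scored by brightfield in 120 hpf larvae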
In short: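 Dechorionated wild-type Tropical 5D zebrafish embryos were exposed statically from 6 hpf, one per well, to 120 hpf at 28C in sealed, foil-covered plates with 0.64% DMSO. Eye malformation was scored present/absent by brightfield microscopy against DMSO controls.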

[14] = Tanguay_ZF_120hpf_SNOU_legacy: (Legacy) Oregon State University Tanguay Lab 120 Hour Post-fertilization zebrafish Assay for Snout Malformation (AID 2283637)
In short: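 Tropical 5D wild-type zebrafish embryos, dechorionated with pronase at 4 hpf, were exposed singly from 6 hpf to 120 hpf statically at 28C in 0.64% DMSO. Snout malformation was scored present/absent by brightfield microscopy, fitted against DMSO.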

[15] = Tanguay_ZF_120hpf_JAW_legacy: (Legacy) Oregon State University Tanguay Lab 120 Hour Post-fertilization zebrafish Assay for Jaw Malformation (AID 2283638)
In short: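 Dechorionated Tropical 5D wild-type zebrafish embryos, one per well, exposed statically from 6 hpf to 120 hpf at 28C in 0.64% DMSO. Jaw malformation was scored by brightfield microscopy as present or absent. It was not scored in dead embryos.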

[16] = Tanguay_ZF_120hpf_OTIC_legacy: (Legacy) Oregon State University Tanguay Lab 120 Hour Post-fertilization zebrafish Assay for Otic Vesicle Malformation (AID 2283639)
In short: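 Embryos from 5D wild-type adults exposed in plates; DMSO 0.64% v/v final. Sealed, light-protected, 28C, static to 120 hpf. Otic vesicle malformation recorded as binary endpoint; gain-of-signal fitted vs DMSO.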

[17] = Tanguay_ZF_120hpf_PE_legacy: (Legacy) Oregon State University Tanguay Lab 120 Hour Post-fertilization zebrafish Assay for Pericardial Edema (AID 2283640)
In short: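 Tropical 5D wild-type zebrafish embryos were statically exposed until 120 hpf at 28C, with 0.64% DMSO final. Pericardial edema was scored by brightfield as present or absent; endpoints were not scored in dead embryos.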

[18] = Tanguay_ZF_120hpf_BRAI_legacy: (Legacy) Oregon State University Tanguay Lab 120 Hour Post-fertilization zebrafish Assay for Brain Malformation (AID 2283641)
In short: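 Tropical 5D wild-type zebrafish embryos exposed statically until 120 hpf at 28C, 0.64% DMSO final, sealed and dark. Brain malformation scored present/absent by brightfield at 120 hpf; dead embryos excluded. Trimethyltin chloride 5uM positive control.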

[19] = Tanguay_ZF_120hpf_SOMI_legacy: (Legacy) Oregon State University Tanguay Lab 120 Hour Post-fertilization zebrafish Assay for Somite Malformation (AID 2283647)
In short: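 Dechorionated Tropical 5D wild-type zebrafish embryos, one per well from 6 hpf, statically exposed at 28C to 120 hpf in 0.64% DMSO; somite malformation scored present/absent by brightfield; trimethyltin 5 uM positive control; dead embryos not scored.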

Measured: outcome

Cellular tumor antigen p53 (Homo sapiens), sequence (P04637 whole entry, looked up): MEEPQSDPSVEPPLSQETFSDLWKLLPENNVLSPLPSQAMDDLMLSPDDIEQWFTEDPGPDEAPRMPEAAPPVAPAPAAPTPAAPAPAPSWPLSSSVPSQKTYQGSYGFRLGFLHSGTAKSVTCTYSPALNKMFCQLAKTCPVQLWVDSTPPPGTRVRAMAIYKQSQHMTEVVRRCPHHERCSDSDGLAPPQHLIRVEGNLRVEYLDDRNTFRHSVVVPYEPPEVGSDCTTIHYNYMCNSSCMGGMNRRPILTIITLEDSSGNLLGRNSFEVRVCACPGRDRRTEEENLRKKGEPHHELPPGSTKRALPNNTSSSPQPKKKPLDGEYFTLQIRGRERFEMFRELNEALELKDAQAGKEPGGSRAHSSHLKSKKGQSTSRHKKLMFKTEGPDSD

N#CCCCCC#N
inactive: all assays above

O=[N+]([O-])c1ccc(Cl)cc1
inactive: all assays above
